Experimental data as given in PubChem BioAssay (NCI).
Where “and” joins values, the source holds several entries; their conditions need not be identical. Equal entries are not always repeated. The panel holds about 79,000 compounds, 15% with a hit somewhere; the sample as a whole holds those more often. More than one record can exist for a structure, and the calls need not agree. Calls of active or inactive are those of the source. Cut-off read from the data, not from the text of the source: active = growth inhibition above about 70%; inactive = the rest.

Key:
[1] = NCI Yeast Anticancer Drug Screen. Data for the rad50 strain (AID 155);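 note: 0% = growth of vehicle-only cultures of the same strain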; settings: S. cerevisiae rad50 strain growth inhibition, stronger effect = higher value
Summary of the method: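 DNA repair mutant yeast, compound exposure, growth read-out; inhibition is taken relative to vehicle.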

[2] = NCI Yeast Anticancer Drug Screen. Data for the mec2-1 strain (AID 157); settings: S. cerevisiae mec2-1 strain, stronger effect = higher value
Summary of the method: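 Strain: mec2-1 (DNA repair/cell cycle alteration). Compound exposure, then growth measured; inhibition expressed relative to vehicle.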

[3] = NCI Yeast Anticancer Drug Screen. Data for the sgs1 mgt1 strain (AID 161);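 note: 0% = growth of cultures given vehicle only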; settings: S. cerevisiae sgs1 mgt1 strain, stronger effect = higher value
Summary of the method: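 Mutant yeast exposed to compound; growth scored against vehicle-only wells.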

[4] = NCI Yeast Anticancer Drug Screen. Data for the cln2 rad14 strain (AID 165);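 note: 0% = growth equal to vehicle treated cultures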; settings: S. cerevisiae cln2 rad14 strain, stronger effect = higher value
Summary of the method: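 Compounds are applied to the cln2 rad14 yeast strain, and growth is then compared with that of vehicle-treated cultures to give inhibition.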

[5] = NCI Yeast Anticancer Drug Screen. Data for the bub3 strain (AID 167); settings: S. cerevisiae bub3 mutant strain, stronger effect = higher value
Summary of the method: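 In this screen, a yeast mutant lacking normal mitotic checkpoint function is challenged with compound. Relative growth versus vehicle gives the inhibition value.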

[6] = NCI Yeast Anticancer Drug Screen. Data for the mlh1 rad18 strain (AID 175); settings: S. cerevisiae mlh1 rad18 strain growth inhibition, stronger effect = higher value
Summary of the method: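 Read-out is yeast growth inhibition, calculated against vehicle-only controls. The compound was applied to a strain engineered with DNA damage repair alterations.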

[7] = at 5.0 µM (retest, dose inferred, filed as 0.5)
[8] = at 50.0 µM (retest, dose inferred, filed as 5.0)

Row | SMILES | growth inhibition [1, 7] | growth inhibition [1, 8] | growth inhibition ([1]; at 50.0 µM) | growth inhibition [2, 7] | growth inhibition [2, 8] | growth inhibition ([2]; at 50.0 µM) | growth inhibition [3, 7] | growth inhibition [3, 8] | growth inhibition ([3]; at 50.0 µM) | growth inhibition [4, 7] | growth inhibition [4, 8] | growth inhibition ([4]; at 50.0 µM) | growth inhibition [5, 7] | growth inhibition [5, 8] | growth inhibition ([5]; at 50.0 µM) | growth inhibition [6, 7] | growth inhibition [6, 8] | growth inhibition ([6]; at 50.0 µM)
1 | OC(CN1CCCCC1)c1cc(-c2ccc(Cl)cc2)nc2cc(Cl)ccc12 (stereo not given) | -6% (inactive) | 99% (active) | 90.5% (active) | -13% (inactive) | 100% (active) | 92.7% (active) | -4% (inactive) | 100% (active) | 99.5% (active) | -7% (inactive) | 99% (active) | 95.6% (active) | -7% (inactive) | 99% (active) | 99.4% (active) | 18% (inactive) | 99% (active) | 99.2% (active)
2 | CC1=NC(=Cc2ccc([N+](=O)[O-])cc2)C(=O)N1n1c(-c2ccccc2)nc2ccccc2c1=O | 3% (inactive) | 1% (inactive) | 48.9% (inactive) | -13% (inactive) | 0% (inactive) | 63.8% (inactive) | 5% (inactive) | 7% (inactive) | 45.3% (inactive) | 13% (inactive) | 11% (inactive) | 77% (active) | -15% (inactive) | -2% (inactive) | 68% (inactive) | 11% (inactive) | 1% (inactive) | 62.8% (inactive)
3 | c1ccc2c(c1)CC1=C(O2)c2ccccc2OC1 | -2% (inactive) | 48% (inactive) | 37.5% (inactive) | 2% (inactive) | 78% (active) | 39.5% (inactive) | 5% (inactive) | 76% (active) | 42.7% (inactive) | -3% (inactive) | 22% (inactive) | 46.1% (inactive) | 4% (inactive) | 80% (active) | 53% (inactive) | 6% (inactive) | 89% (active) | 92.1% (active)
4 | Cc1nnc(S(=O)(=O)c2ccc(N=Nc3c(N)nc(N)nc3N)cc2)s1 | 6% (inactive) | 20% (inactive) | -5.45% (inactive) | 8% (inactive) | -5% (inactive) | -13.2% (inactive) | -8% (inactive) | -9% (inactive) | -9.15% (inactive) | 9% (inactive) | 4% (inactive) | 68.4% (inactive) | -1% (inactive) | 7% (inactive) | -23.5% (inactive) | 11% (inactive) | 7% (inactive) | 6.4% (inactive)
5 | CC(=O)[C@]1(O)Cc2c(O)c3c(c(O)c2[C@@H](OC2CC(N)C(O)C(C)O2)C1)C(=O)c1c(O)cccc1C3=O (stereo not given in full) | 88% (active) and 91% (active) | 97% (active) and 96% (active) | 91.1% (active) and 86.5% (active) | 81% (active) and 80% (active) | 98% (active) and 97% (active) | 92.5% (active) and 89% (active) | 73% (active) and 92% (active) | 96% (active) and 98% (active) | 92.4% (active) and 88.3% (active) | 57% (inactive) and 66% (inactive) | 97% (active) and 95% (active) | 88.7% (active) and 89.2% (active) | 77% (active) and 86% (active) | 97% (active) and 98% (active) | 90.8% (active) and 89% (active) | 90% (active) and 87% (active) | 97% (active) and 95% (active) | 90.2% (active) and 92% (active)
6 | O=C1C=C(c2c(O)ccc3ccccc23)c2ccccc2C1=O | 48% (inactive) and 29% (inactive) | 98% (active) | 98.9% (active) and 85.8% (active) | 73% (active) and 21% (inactive) | 99% (active) and 98% (active) | 98.8% (active) and 85% (active) | 80% (active) and 40% (inactive) | 98% (active) | 84.8% (active) and 89.8% (active) | 59% (inactive) and 36% (inactive) | 99% (active) and 98% (active) | 98.7% (active) and 89.3% (active) | 46% (inactive) and 40% (inactive) | 99% (active) and 97% (active) | 98.7% (active) and 90.3% (active) | 94% (active) and 73% (active) | 98% (active) and 97% (active) | 98.7% (active) and 90.2% (active)
7 | O=C1Nc2ccccc2C1(O)C/C(=N/O)c1ccc2ccccc2c1 (stereo not given) | 34% (inactive) | 36% (inactive) | 35.1% (inactive) | 27% (inactive) | 40% (inactive) | 13.9% (inactive) | 71% (active) | 51% (inactive) | 49.5% (inactive) | 52% (inactive) | 44% (inactive) | 38% (inactive) | 47% (inactive) | 77% (active) | 14.9% (inactive) | 40% (inactive) | 64% (inactive) | 66.5% (inactive)
8 | O=c1ccn(C2CC(O)C(COC(c3ccccc3)(c3ccccc3)c3ccccc3)O2)c(=O)[nH]1 (stereo not given) | 1% (inactive) and 22% (inactive) | 99% (active) | 49.5% (inactive) and 40.2% (inactive) | 6% (inactive) and 7% (inactive) | 100% (active) and 99% (active) | 98% (active) and 53% (inactive) | -1% (inactive) | 100% (active) and 54% (inactive) | 42.5% (inactive) and 52.7% (inactive) | 8% (inactive) and 5% (inactive) | 99% (active) | 97.7% (active) and 56% (inactive) | 7% (inactive) and 1% (inactive) | 99% (active) and 98% (active) | 99.5% (active) and 16.2% (inactive) | 13% (inactive) | 99% (active) and 98% (active) | 41.9% (inactive) and 51.7% (inactive)
9 | CC(C)C1=C(O)C2=C(C(=O)C1=O)C1(C)CCCC(C)(C)C1CC2O (stereo not given) | 42% (inactive) | 98% (active) | 36.9% (inactive) and 14.3% (inactive) | 55% (inactive) | 98% (active) | 22.1% (inactive) and -9.35% (inactive) | 48% (inactive) | 98% (active) | 45% (inactive) and 39.5% (inactive) | 46% (inactive) | 98% (active) | 32.4% (inactive) and 6.45% (inactive) | 75% (active) | 97% (active) | 56.6% (inactive) and 17.4% (inactive) | 56% (inactive) | 98% (active) | 83.1% (active) and 21.6% (inactive)
10 | CC1C[C@]2(C)C(=O)Nc3ccccc3[C@@H]2Nc2ccccc21 (stereo not given in full) | 6% (inactive) | 36% (inactive) | 91.1% (active) | 10% (inactive) | 30% (inactive) | 93.8% (active) | 22% (inactive) | 14% (inactive) | 93.2% (active) | -6% (inactive) | 57% (inactive) | 89.5% (active) | 20% (inactive) | 73% (active) | 91.5% (active) | 16% (inactive) | 43% (inactive) | 89.2% (active)
11 | O=C(O)c1ccc(C(c2ccccc2)c2ccccc2)cc1 | -19% (inactive) | 100% (active) | 97% (active) | 10% (inactive) | 100% (active) | 97.2% (active) | 11% (inactive) | 99% (active) | 98% (active) | -11% (inactive) | 99% (active) | 96.3% (active) | -1% (inactive) | 99% (active) | 98.3% (active) | 8% (inactive) | 99% (active) | 98% (active)
12 | O=C(O)/C(=C(/c1ccccc1)c1ccc(Cl)cc1)c1ccccc1 | 35% (inactive) | 98% (active) | 98.2% (active) and 89.3% (active) | 37% (inactive) | 100% (active) | 32.6% (inactive) and -26.5% (inactive) | 46% (inactive) | 100% (active) | 81.8% (active) and 89.8% (active) | 55% (inactive) | 99% (active) | 94.2% (active) and 91.3% (active) | 43% (inactive) | 99% (active) | 49.7% (inactive) and 90.3% (active) | 69% (inactive) | 98% (active) | 97.4% (active) and 89.5% (active)
13 | c1ccc2c(c1)CNc1ccccc1-2 | 4% (inactive) | 58% (inactive) | 48% (inactive) | -10% (inactive) | 21% (inactive) | 42.7% (inactive) | 0% (inactive) | 66% (inactive) | 83.5% (active) | 6% (inactive) | 16% (inactive) | 7.4% (inactive) | 47% (inactive) | 60% (inactive) | 85.5% (active) | 3% (inactive) | 45% (inactive) | 92.1% (active)
14 | CCCCCCCCCCCCOS(=O)(=O)O | -6% (inactive) | 29% (inactive) | -13.1% (inactive) and 99% (active) and 25.1% (inactive) | -12% (inactive) | 2% (inactive) | -36.6% (inactive) and 98.2% (active) and 32.4% (inactive) | -5% (inactive) | 28% (inactive) | 6.3% (inactive) and 97% (active) and 36.8% (inactive) | 0% (inactive) | 36% (inactive) | 1% (inactive) and 98.4% (active) and 7.2% (inactive) | -17% (inactive) | -20% (inactive) | -29.6% (inactive) and 97% (active) and 23.4% (inactive) | -17% (inactive) | 29% (inactive) | -2.05% (inactive) and 98.2% (active) and 55.9% (inactive)
15 | Nc1cc2c(cc1[N+](=O)[O-])[nH]c1c(-c3ccccc3)nccc12 | 9% (inactive) | 97% (active) | 99.2% (active) | -5% (inactive) | 99% (active) | 96.4% (active) | 10% (inactive) | 99% (active) | 99.3% (active) | 1% (inactive) | 89% (active) | 99.1% (active) | 28% (inactive) | 98% (active) | 99.2% (active) | 2% (inactive) | 98% (active) | 98.9% (active)
